Assay results: PubChem BioAssay (Tox21)
Values joined by “and” are separate entries in the source; they are usually repeats but may differ in a detail not shown here. Identical values can stand only once. Inconclusive results are not listed. Active and inactive are the calls of the source. Unless noted, calls follow the shape of the dose curve; as a rule, active = well fitted curve in the direction sought with a large enough effect in the repeat runs; inconclusive = weak or mixed curves; inactive = no such curve, though single readings can be large; an effect the other way counts as inactive or inconclusive.

Columns and labels:
[1] = A CellTox Green Cytotoxicity Assay to monitor cytotoxicity in HepG2 cells - 0 hour (AID 1224882); also: nearly all actives have a fitted effect of over 35% in size
Outline: (§1)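 Nonlytic assay: viable cells exclude the dye, so fluorescence scales with cell death. HepG2 at 600 cells/well, compounds added after 5 h, signal read across 40 h.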

[2] = A CellTox Green Cytotoxicity Assay to monitor cytotoxicity in HepG2 cells - 32 hour (AID 1224883); also: nearly all actives have a fitted effect of over 50% in size; also: potency is read from the fitted curve at half-maximal effect
Outline: as §1

[3] = A CellTox Green Cytotoxicity Assay to monitor cytotoxicity in HEK293 cells - 8 hour (AID 1224884); also: nearly all actives have a fitted effect of over 35% in size
Outline: (§2)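 Seeding of HEK293 cells together with cytotoxicity dye preceded a 5 h incubation at 37 C/5% CO2. Test compounds in DMSO were then added and fluorescence monitored across 40 h.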

[4] = qHTS RealTime-Glo MT Cell Viability Assay in HepG2 cells - 16 hour (AID 1224885); also: nearly all actives have a fitted effect of over 50% in size
Outline: (§3)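 Luminescence read-out: viable HepG2 cells reduce a prosubstrate to a NanoLuc substrate, giving a signal proportional to live cell number. Reads taken at 0, 8, 16, 24, 32 and 40 h of compound exposure at 37 C.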

[5] = qHTS RealTime-Glo MT Cell Viability Assay in HEK293 cells - 24 hour (AID 1224886); also: nearly all actives have a fitted effect of over 50% in size; also: potency is read from the fitted curve at half-maximal effect
Outline: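 Nonlytic real-time viability readout: viable cells convert prosubstrate to NanoLuc substrate, giving luminescence proportional to live cell number. HEK293, 600 cells/well, compound added after 5 h, continuous culture at 37 C.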

[6] = qHTS RealTime-Glo MT Cell Viability Assay in HEK293 cells - 8 hour (AID 1224887); also: nearly all actives have a fitted effect of over 50% in size; also: potency is read from the fitted curve at half-maximal effect
Outline: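 Tox21 screen in HEK293 using RealTime-Glo MT chemistry, with cells and reagent co-dispensed. Luminescence proportional to viable cell number was captured at intervals during 40 h compound exposure at 37 C.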

[7] = A CellTox Green Cytotoxicity Assay to monitor cytotoxicity in HEK293 cells - 16 hour (AID 1224888); also: nearly all actives have a fitted effect of over 35% in size
Outline: as §2

[8] = qHTS RealTime-Glo MT Cell Viability Assay in HepG2 cells - 0 hour (AID 1224889); also: nearly all actives have a fitted effect of over 50% in size; also: potency is read from the fitted curve at half-maximal effect
Outline: as §3

[9] = A CellTox Green Cytotoxicity Assay to monitor cytotoxicity in HepG2 cells - 8 hour (AID 1224890); also: nearly all actives have a fitted effect of over 45% in size
Outline: as §1

[10] = qHTS assay to identify small molecule antagonists of the estrogen receptor alpha (ER-alpha) signaling pathway using the BG1 cell line in the presence of 0.1 nM 17-beta-estradiol - cell viability counter screen (AID 1259241); also: nearly all actives have a fitted effect of over 40% in size
Outline: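 VM7Luc4E2 cells (endogenous ER-alpha, 4×ERE-luciferase), hormone-starved 5 days in charcoal-stripped FBS, were treated with compounds plus 0.1 nM 17beta-estradiol for 22 hr at 37C; viability read in same wells as CellTiter-Fluor live-cell protease fluorescence.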

[11] = qHTS assay to identify small molecule antagonists of the androgen receptor (AR) signaling pathway using the MDA cell line in the presence of 0.5 nM R1881 - cell viability counter screen (AID 1259242); also: nearly all actives have a fitted effect of over 45% in size
Outline: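 R1881 at 0.5 nM final stimulated MDA-kb2 cells during 16 hr compound treatment at 37C. Cytotoxicity read: CellTiter-Fluor fluorescence after 30 min.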

[12] = target: Androgen receptor (Homo sapiens) (UniProt P10275); test: qHTS assay to identify small molecule antagonists of the androgen receptor (AR) signaling pathway using the MDA cell line in the presence of 0.5 nM R1881 (AID 1259243); also: nearly all actives have a fitted effect of over 50% in size; also: potency is read from the fitted curve at half-maximal effect
Outline: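 We exposed MDA-kb2 cells to compounds under 0.5 nM R1881 stimulation for 16 hr at 37C and quantified MMTV-driven luciferase by luminescence.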

[13] = qHTS assay to identify small molecule HDAC inhibitors (AID 1259364); also: potency is read from the fitted curve at half-maximal effect;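 also: wild-type HCT-116 cells with endogenous class I/II HDAC activity; nearly all actives have a fitted effect of over 45% in size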
Outline: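 Relative class I and II HDAC activity is taken from the luminogenic signal in HCT-116 cells, with compound exposure 2 hr and reagent development 30 min at room temperature.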

[14] = qHTS assay to identify small molecule HDAC inhibitors - cell viability counter screen (AID 1259365)
Outline: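 Wild-type HCT-116 cells were seeded at 1,500 per well, incubated overnight at 37 C, then exposed to compounds in DMSO for 2hr. Viability was read by CellTiter-Glo luminescence after 30min at room temperature.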

[15] = qHTS assay to identify small molecule agonists of the sonic hedgehog signaling (Shh) pathway - cell viability counter screen (AID 1259366); also: nearly all actives have a fitted effect of over 50% in size
Outline: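 NIH/3T3-derived 3T3 Gli1-Luc cells (stable Gli1-responsive firefly luciferase reporter) were seeded, rested 4 hr at 37 C/5% CO2, then exposed to compounds in DMSO for 24 hr; viability was read by CellTiter-Fluor fluorescence in the same wells.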

[16] = qHTS assay to identify small molecule antagonists of the sonic hedgehog signaling (Shh) pathway - cell viability counter screen (AID 1259367); also: nearly all actives have a fitted effect of over 55% in size
Outline: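 NIH/3T3-derived Gli1-Luc reporter cells, 2,000/well, plated 4 hr before compound addition, then stimulated with conditioned medium for 24 hr at 37C. Viability measured in the same wells by CellTiter-Fluor fluorescence, reagent added at 23 hr for 1 hr.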

[17] = qHTS assay to identify small molecule agonists of the sonic hedgehog signaling (Shh) pathway (AID 1259368; calls by dose curve; also: series mostly up to about 92 µM; nearly all actives have a fitted effect of over 15% in size)
Outline: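 Mouse fibroblast (NIH/3T3) reporter cells with stably integrated Gli1-Luc were treated 24 hr with compound; firefly luciferase luminescence served as the read-out.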

[18] = A CellTox Green Cytotoxicity Assay to monitor cytotoxicity in HEK293 cells - 32 hour (AID 1224881); also: nearly all actives have a fitted effect of over 40% in size; also: potency is read from the fitted curve at half-maximal effect
Outline: as §2

[19] = target: Estrogen receptor (Homo sapiens) (UniProt P03372); test: qHTS assay to identify small molecule antagonists of the estrogen receptor alpha (ER-alpha) signaling pathway using the BG1 cell line in the presence of 0.1 nM 17-beta-estradiol (AID 1259244); also: nearly all actives have a fitted effect of over 50% in size; also: potency is read from the fitted curve at half-maximal effect
Outline: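 VM7Luc4E2; 4xERE-luciferase; 0.1 nM E2 final; 22 h co-incubation, 37C; ONE-Glo luminescence after 30 min at room temperature.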

[20] = qHTS assay to identify small molecule phospholipidosis (PLD) inducers (AID 1259344; active = well fitted curve in the direction sought with a large enough effect; an effect the other way counts as inactive or inconclusive)
Outline: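 HepG2 cells, 900/well, treated with compound plus LipidTOX Red for 24 h at 37 C; amiodarone positive and DMSO negative controls. Fixed with paraformaldehyde/Hoechst, then high-content imaging scored LipidTOX pit count and integrated intensity per well and per cell.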

Measured: Potency

Chain of Estrogen receptor (Homo sapiens) (P03372 whole entry, looked up): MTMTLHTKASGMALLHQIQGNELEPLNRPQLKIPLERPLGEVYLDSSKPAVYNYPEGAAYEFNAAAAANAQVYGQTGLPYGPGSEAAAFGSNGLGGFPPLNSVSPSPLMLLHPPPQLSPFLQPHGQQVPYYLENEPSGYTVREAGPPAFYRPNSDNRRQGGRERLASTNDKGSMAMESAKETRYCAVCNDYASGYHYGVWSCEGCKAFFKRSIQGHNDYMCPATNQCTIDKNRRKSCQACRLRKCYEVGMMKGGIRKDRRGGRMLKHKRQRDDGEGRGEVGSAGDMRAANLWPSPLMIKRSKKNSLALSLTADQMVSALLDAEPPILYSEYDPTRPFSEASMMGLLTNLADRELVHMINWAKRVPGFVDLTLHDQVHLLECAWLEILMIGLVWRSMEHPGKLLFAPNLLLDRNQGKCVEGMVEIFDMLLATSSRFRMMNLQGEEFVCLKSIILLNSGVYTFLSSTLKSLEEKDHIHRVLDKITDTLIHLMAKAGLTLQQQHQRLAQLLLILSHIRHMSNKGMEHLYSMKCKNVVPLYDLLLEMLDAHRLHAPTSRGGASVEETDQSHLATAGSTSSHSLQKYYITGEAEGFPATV
Chain of Androgen receptor (Homo sapiens) (P10275 whole entry, looked up): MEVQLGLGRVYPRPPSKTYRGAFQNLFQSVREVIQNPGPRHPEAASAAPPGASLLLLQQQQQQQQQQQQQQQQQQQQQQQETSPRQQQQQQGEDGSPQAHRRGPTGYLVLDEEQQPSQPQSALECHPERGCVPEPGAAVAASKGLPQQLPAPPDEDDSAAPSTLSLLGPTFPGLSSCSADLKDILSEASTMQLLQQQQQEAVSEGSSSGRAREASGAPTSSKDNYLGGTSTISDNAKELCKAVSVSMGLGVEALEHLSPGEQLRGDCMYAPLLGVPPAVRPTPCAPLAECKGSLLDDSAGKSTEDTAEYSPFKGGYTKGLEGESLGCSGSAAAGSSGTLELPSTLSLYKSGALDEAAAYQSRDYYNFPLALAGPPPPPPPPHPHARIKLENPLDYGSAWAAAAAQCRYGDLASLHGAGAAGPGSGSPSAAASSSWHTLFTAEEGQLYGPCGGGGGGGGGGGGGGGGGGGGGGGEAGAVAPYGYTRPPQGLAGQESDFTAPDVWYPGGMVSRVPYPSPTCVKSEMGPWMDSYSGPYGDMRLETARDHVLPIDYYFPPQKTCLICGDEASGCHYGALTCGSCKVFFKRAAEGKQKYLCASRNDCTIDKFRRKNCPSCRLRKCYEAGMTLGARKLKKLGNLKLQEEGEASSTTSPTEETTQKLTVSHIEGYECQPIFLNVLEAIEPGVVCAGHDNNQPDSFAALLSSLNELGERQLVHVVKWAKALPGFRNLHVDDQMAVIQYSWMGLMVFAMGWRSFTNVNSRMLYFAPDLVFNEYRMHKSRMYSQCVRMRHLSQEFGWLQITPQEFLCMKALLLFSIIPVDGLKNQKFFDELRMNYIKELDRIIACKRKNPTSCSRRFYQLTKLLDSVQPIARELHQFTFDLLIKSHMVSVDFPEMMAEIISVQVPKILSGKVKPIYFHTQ

CCCCCCCCCCC=O
not listed: [18] | [19] | [20]
inactive: all other assays above

Clc1ccc2cc3ccccc3cc2c1
active: [13] 54.4 µM
not listed: [2] | [5] | [6] | [12] | [20]
inactive: all other assays above

CC(C)(C)CC(C)(C)c1ccc(O)c(Cc2ccc(Cl)cc2Cl)c1
inactive: [1] | [3] | [8] | [20] | [13] | [17]
active: [18] 23.9 µM | [6] 23.9 µM | [12] 29.8 µM | [19] 33.5 µM

CS(=O)(=O)CCNCc1ccc(-c2ccc3ncnc(Nc4ccc(OCc5cccc(F)c5)c(Cl)c4)c3c2)o1
active: [6] 21.3 µM | [8] 8.49 µM | [12] 13.3 µM | [19] 29.8 µM
not listed: [2] | [3] | [4] | [5] | [10] | [11]
inactive: all other assays above

Cc1cc2c(cc1C(F)(F)F)N(C(=O)Nc1ccc(Oc3cccnc3C)nc1)CC2
active: [19] 31.1 µM
not listed: [2] | [5] | [11] | [12] | [15] | [20]
inactive: all other assays above

COc1ccc(-c2ccc3cc(C(=O)O)ccc3c2)cc1C12CC3CC(CC(C3)C1)C2
inactive: [18] | [3] | [6] | [7] | [8] | [10] | [20] | [13] | [14] | [16]
active: [2] 21.3 µM | [5] 4.77 µM

CCCCCCOC(=O)c1ccc(O)cc1
active: [2] 43.7 µM and 7.76 µM | [6] 43.7 µM and 24.5 µM | [13] 24.4 µM and 27.3 µM
not listed: [5] | [11] | [15] | [16] | [17] | [18] | [20]
inactive: all other assays above

Fc1ccc([C@@H]2CCNC[C@H]2COc2ccc3c(c2)OCO3)cc1
active: [2] 26.8 µM
not listed: [4] | [5] | [8] | [18]
inactive: all other assays above
